In the library only some 3% were active in any assay of this set; here they are far more common.
CHT inh – inhibitors of human choline transporter CHT | 310,000 tested, 0.86% active | AID 488975, 2010 | High affinity choline transporter 1 (Homo sapiens), Q9GZV3 | B-score at 10 µM | CHT-expressing cells, membrane potential dye, choline response; stronger effect = lower value;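 active means B-score over 3 SD under the library average, and starting fluorescence ratio not unusually high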;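 further: choline stimulus applied at its EC90 after an EC20 pre-addition; B-score computed on integrated fluorescence ratio after choline addition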
Target sequence (Q9GZV3 whole entry, looked up): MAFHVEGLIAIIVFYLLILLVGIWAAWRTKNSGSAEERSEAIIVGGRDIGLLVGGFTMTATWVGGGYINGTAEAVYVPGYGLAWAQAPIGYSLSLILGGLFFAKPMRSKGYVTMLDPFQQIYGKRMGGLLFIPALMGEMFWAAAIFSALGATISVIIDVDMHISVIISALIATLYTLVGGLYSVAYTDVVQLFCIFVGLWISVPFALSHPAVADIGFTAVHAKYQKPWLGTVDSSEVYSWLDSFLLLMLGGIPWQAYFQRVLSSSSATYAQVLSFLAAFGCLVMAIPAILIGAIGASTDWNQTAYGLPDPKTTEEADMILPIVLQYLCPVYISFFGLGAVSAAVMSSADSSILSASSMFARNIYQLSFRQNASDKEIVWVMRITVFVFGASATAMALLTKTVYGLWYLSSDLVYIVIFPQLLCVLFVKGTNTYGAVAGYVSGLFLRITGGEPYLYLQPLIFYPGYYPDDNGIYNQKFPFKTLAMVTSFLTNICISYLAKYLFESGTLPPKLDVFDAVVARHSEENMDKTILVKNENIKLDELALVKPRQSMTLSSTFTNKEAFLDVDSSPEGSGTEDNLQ
CHT PAM – CHT positive allosteric modulators, primary screen, cell-based, membrane potential dye, choline EC20. High affinity choline transporter 1 (Homo sapiens), Q9GZV3. CHT-expressing cells; stronger effect = higher value; LV-AA mutant CHT in HEK293 cells. B-score at 10 µM. 310,000 tested, 0.49% active. AID 488977, 2010;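 active means initial fluorescence not abnormally high and integrated response B-score, plate-corrected, over 3 SD above library mean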
NLRP3 yeast inh – NALP3 inflammasome inhibitors in reconstituted yeast, primary screen, luminescence, uHTS | Yeast reconstituted NLRP3/ASC/caspase-1, beta-gal luminescence, 24 h | inhibition, % at 10 µM | 330,000 tested, 0.39% active | AID 2825, 2010;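 active means inhibition of 50% or more; inactive means inhibition below 50%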;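 further: plate controls were induced DMSO wells for no effect and uninduced yeast grown without galactose for full effect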
A1 inh – caspase 3/7 activation in MEF A1-2A-BIM cells, primary screen, A1 inhibitor project, cell-based, luminescence, HTS; Caspase-Glo 3/7 luminescence, 3 h; percent of clofoctol response, vehicle zero; caspase activation, % (test concentration not listed); 330,000 tested, 0.066% active;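 active means over half of replicate activation scores above 10%, or exactly half above 10 with the replicate mean above 10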
NALP1 inh – NALP1 inflammasome inhibitors in reconstituted yeast, colorimetric, S. cerevisiae, triplicate retest | AID 2071, 2009 | inhibition, % at 10 µM | 280,000 tested, 0.61% active | S. cerevisiae NALP1/ASC/caspase-1 growth, X-gal OD620, 72 h; in the data active means inhibition mostly above about 24%, no sharp cut-off; inactive means mostly below about 32%
SUMO Mot1 rescue – yeast Mot1-301 growth rescue at high temperature, primary screen, SUMOylation pathway inhibitor project, S. cerevisiae, ATP luminescence, 38.5C; AID 2716, 2010; 320,000 tested, 1% active; growth rescue, % at 18.8 µM; S. cerevisiae Mot1-301 growth rescue; percent above DMSO median, 100 means doubled;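 active means every valid replicate shows activation above 250% relative to neutral control wells; inactive means the rest, any valid replicate at or below 250%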;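 further: OY570 slx delta 5 strain wells were the positive control but not used for scaling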
CHT activ conf – CHT activators, confirmation, cell-based, membrane potential dye, duplicate; shares compounds with CHT PAM; CHT-expressing cells, membrane potential dye fluorescence (FDSS); % of choline EC20–EC90 response window; HEK293 expressing CHT LV-AA mutant; choline added at its EC20; activation, % at 10 µM; 2,500 tested, 91% active; AID 504833, 2011;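 active means primary screen active, with duplicate mean activation above negative control mean plus 3 SD, cut at about 11% in these data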
HEK293 MP dye – membrane potential response in parental HEK293 cells, counter-screen for CHT activator project, cell-based, membrane potential dye. ratio readout change at 10 µM, hits read low. shares compounds with CHT PAM. membrane potential dye fluorescence (FDSS); measured after EC20 choline addition. 2,500 tested, 62% active;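 active means duplicate-averaged ratio beyond 3 SD from buffer wells, up or down, though filed actives are nearly all decreases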
* marks the source's active call; other numbers are inactive results.

Results for Cc1noc(C)c1CSc1nc2ccccc2c(=O)n1-c1ccc(F)cc1F ?
CHT inh: inactive; CHT PAM: 11*; NLRP3 yeast inh: 14; A1 inh: 0; NALP1 inh: -2; SUMO Mot1 rescue: 11; CHT activ conf: 10; HEK293 MP dye: inactive

How did CCc1cc(C(=O)OC)c(NC(=O)CSc2nccn2C)s1 do in these assays?
CHT inh: inactive; CHT PAM: inactive; NLRP3 yeast inh: 21; A1 inh: 1; NALP1 inh: 6; SUMO Mot1 rescue: -1

Results for CCCCCc1ccc(C2=NNC(=O)CC2)cc1 ?
CHT inh: inactive; CHT PAM: inactive; NLRP3 yeast inh: 40; A1 inh: 0; NALP1 inh: 14; SUMO Mot1 rescue: 4

How did CCN(CC)CCCNC(=O)c1cc(Nc2ccc(OC)cc2)nc2ccccc12 do in these assays?
CHT inh: inactive; CHT PAM: inactive; NLRP3 yeast inh: -7; A1 inh: 0; NALP1 inh: 15; SUMO Mot1 rescue: 123

Results for C[n+]1ccc(C(=O)NCCC[N+](C)(C)C)cc1/C=N/O ?
CHT inh: inactive; CHT PAM: 7.3*; NLRP3 yeast inh: 17; A1 inh: 1; NALP1 inh: -18; SUMO Mot1 rescue: -26; CHT activ conf: 44*; HEK293 MP dye: -31*

Results for COc1cc(/C=N/n2cnnc2)ccc1OCc1ccc(C)cc1 ?
CHT inh: inactive; CHT PAM: inactive; NLRP3 yeast inh: 36; A1 inh: -1; NALP1 inh: 60; SUMO Mot1 rescue: 142

How did CCC1C(=O)NCCN1C(=O)c1ccc(OC)c(OC2CCN(C(C)=O)CC2)c1 (configuration not stated) do in these assays?
CHT inh: inactive; CHT PAM: inactive; NLRP3 yeast inh: 11; A1 inh: 0; NALP1 inh: -16; SUMO Mot1 rescue: 275

What do the screens show for `COc1ccc(N=c2ssnc2Cl)cc1`?
CHT inh: inactive; CHT PAM: inactive; NLRP3 yeast inh: 11; A1 inh: 2; NALP1 inh: 7; SUMO Mot1 rescue: 22

What do the screens show for `Cc1ccccc1C(=O)NCC(=O)OCCOc1ccc(C(C)C)c(C)c1`?
CHT inh: inactive; CHT PAM: inactive; NLRP3 yeast inh: 20; A1 inh: 0; SUMO Mot1 rescue: -6

What do the screens show for `Cn1c(CCN2CCCCC2)nc2cc([N+](=O)[O-])ccc21`?
CHT inh: inactive; CHT PAM: 8.5*; NLRP3 yeast inh: 9; A1 inh: 0; NALP1 inh: 2; SUMO Mot1 rescue: -25; CHT activ conf: 58*; HEK293 MP dye: -62*

How did Fc1ccc(Cn2nnnc2C(c2cccs2)N2CCN(C3CCCCC3)CC2)cc1 (configuration not stated) do in these assays?
CHT inh: inactive; CHT PAM: inactive; NLRP3 yeast inh: 22; A1 inh: 0; NALP1 inh: -11; SUMO Mot1 rescue: -4; CHT activ conf: 40*; HEK293 MP dye: -25*

What do the screens show for `CN(Cc1cccc(F)c1)C(=O)c1ccccc1Sc1ccccc1C#N`?
CHT inh: inactive; CHT PAM: 7.2*; NLRP3 yeast inh: 19; A1 inh: -1; NALP1 inh: 11; SUMO Mot1 rescue: -17; CHT activ conf: 31*; HEK293 MP dye: inactive

How did COc1cccc(CCN2CCC(CNS(=O)(=O)c3cc(-c4cc(C)no4)ccc3OC)CC2)c1 do in these assays?
CHT inh: inactive; CHT PAM: inactive; NLRP3 yeast inh: 9; A1 inh: 0; NALP1 inh: 29; SUMO Mot1 rescue: 223

How did CCNCc1cc(Br)c(OCC(=O)Nc2ccccc2)c(OC)c1 do in these assays?
CHT inh: inactive; CHT PAM: inactive; NLRP3 yeast inh: 19; A1 inh: 1; NALP1 inh: 7; SUMO Mot1 rescue: 10

Results for CC(CC(=O)N1CCc2ccccc21)n1cccn1 (configuration not stated) ?
CHT inh: inactive; CHT PAM: inactive; NLRP3 yeast inh: 22; A1 inh: 0; NALP1 inh: -1; SUMO Mot1 rescue: 6

What do the screens show for `CCOc1ccc(-c2c[n+]3c(n2-c2ccccc2)CCCCC3)cc1`?
CHT inh: inactive; CHT PAM: 7.2*; NLRP3 yeast inh: -4; A1 inh: -2; NALP1 inh: 3; SUMO Mot1 rescue: 259; CHT activ conf: 15*; HEK293 MP dye: inactive

What do the screens show for `Cc1ccc2nc(C)cc(Nc3ccc4c(c3)OCCO4)c2c1`?
CHT inh: inactive; CHT PAM: inactive; NLRP3 yeast inh: 11; A1 inh: 0; NALP1 inh: 33*; SUMO Mot1 rescue: 77; CHT activ conf: 21*; HEK293 MP dye: -44*

What do the screens show for `CC1CC(C)CN(CCCNC(=O)COc2cc(=O)n(C)c3ccccc23)C1` (configuration not stated)?
CHT inh: inactive; CHT PAM: inactive; NLRP3 yeast inh: 4; A1 inh: 0; NALP1 inh: -73; SUMO Mot1 rescue: 7; CHT activ conf: 17*; HEK293 MP dye: -28*

How did COc1ccc(S(=O)(=O)N2CCN(C)CC2)cc1NC(=O)c1ccccc1 do in these assays?
CHT inh: inactive; CHT PAM: inactive; NLRP3 yeast inh: 13; A1 inh: 0; NALP1 inh: -6; SUMO Mot1 rescue: -4

What do the screens show for `Cc1cc(C)n2c(Br)c(CN3CCCC(C)C3)nc2n1` (configuration not stated)?
CHT inh: inactive; CHT PAM: 6.6*; NLRP3 yeast inh: -2; A1 inh: 1; NALP1 inh: 1; SUMO Mot1 rescue: 7; CHT activ conf: 29*; HEK293 MP dye: -51*

How did CCOc1ccc(-c2nnc(-c3cccnc3)o2)cc1OCC do in these assays?
CHT inh: inactive; CHT PAM: inactive; NLRP3 yeast inh: 1; A1 inh: 1; NALP1 inh: 7; SUMO Mot1 rescue: 8; CHT activ conf: 32*; HEK293 MP dye: -27*

How did Cc1ccnc(SCCn2c(N3CCOCC3)nc3c2c(=O)[nH]c(=O)n3C)n1 do in these assays?
CHT inh: inactive; CHT PAM: 10*; NLRP3 yeast inh: 17; A1 inh: 0; SUMO Mot1 rescue: -18; CHT activ conf: 65*; HEK293 MP dye: -58*

Assay outcomes deposited in PubChem by several laboratories.
